{"source": "PubChem BioAssay (Tox21)", "note": "Inconclusive results are not listed. Activity calls are given as the source filed them. Calls come from the whole dose curve; as a rule, active = well fitted inhibition curve with a large enough effect in the signal ratio in the repeat runs (not every such curve was filed as active); inconclusive = weak or mixed curves; inactive = flat fitted curve, though single readings scatter; the % refers to the signal ratio. % is set by controls: 0 for no effect and ±100 for the full control effect."}
{"molecular_target": "Progesterone receptor (Homo sapiens) (UniProt P06401)", "sequence (P06401 whole entry, looked up)": "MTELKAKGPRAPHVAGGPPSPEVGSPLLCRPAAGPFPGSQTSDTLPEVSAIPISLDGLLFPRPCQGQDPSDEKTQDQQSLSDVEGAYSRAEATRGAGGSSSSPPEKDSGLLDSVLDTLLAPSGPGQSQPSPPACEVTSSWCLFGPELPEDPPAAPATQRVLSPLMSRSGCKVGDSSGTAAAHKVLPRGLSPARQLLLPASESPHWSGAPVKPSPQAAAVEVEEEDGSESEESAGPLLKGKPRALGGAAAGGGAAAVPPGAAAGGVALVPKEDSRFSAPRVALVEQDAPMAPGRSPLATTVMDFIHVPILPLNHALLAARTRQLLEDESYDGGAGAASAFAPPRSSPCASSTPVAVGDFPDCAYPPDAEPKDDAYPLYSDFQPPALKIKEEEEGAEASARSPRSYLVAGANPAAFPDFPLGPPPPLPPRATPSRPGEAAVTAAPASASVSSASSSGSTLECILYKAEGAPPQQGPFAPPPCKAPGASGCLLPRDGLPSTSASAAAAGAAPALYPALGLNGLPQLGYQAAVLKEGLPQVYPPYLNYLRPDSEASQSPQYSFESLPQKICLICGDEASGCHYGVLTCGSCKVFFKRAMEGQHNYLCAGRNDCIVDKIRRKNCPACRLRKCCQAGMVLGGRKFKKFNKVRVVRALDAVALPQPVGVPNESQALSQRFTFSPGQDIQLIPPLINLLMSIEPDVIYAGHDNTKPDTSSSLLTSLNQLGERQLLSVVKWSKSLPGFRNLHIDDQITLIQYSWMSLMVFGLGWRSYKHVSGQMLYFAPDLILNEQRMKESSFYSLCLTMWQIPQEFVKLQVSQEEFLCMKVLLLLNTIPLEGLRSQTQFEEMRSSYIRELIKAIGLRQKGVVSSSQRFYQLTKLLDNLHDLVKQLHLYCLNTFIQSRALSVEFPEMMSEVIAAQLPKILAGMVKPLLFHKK", "assay": "qHTS assay to identify small molecule antagonists of the progesterone receptor (PR) signaling pathway (AID 1346795)", "details": "PR-UAS-bla HEK293T, beta-lactamase FRET ratio, 16 h; series mostly up to 92.4 µM; activity change, negative = inhibition: at the top concentration", "text": "National Center for Advancing Translational Sciences [NCATS]\nNIH Chemical Genomics Center [NCGC]\nU.S. Environmental Protection Agency [EPA]\nNational Institutes of Environmental Health Sciences [NIEHS]\nNational Toxicology Program [NTP]\nU.S. Food and Drug Administration [FDA]\nProgesterone receptor (PR), a nuclear hormone receptor, plays an important role in development, metabolic homeostasis and reproduction. […] Endocrine disrupting chemicals (EDCs) and their interactions with steroid hormone receptors like PR causes disruption of normal endocrine function. To identify the compounds that inhibit PR signaling, a PR-UAS-bla GripTite cell line i.e. PR-UAS-bla HEK293T (Invitrogen, Carlsbad, CA, USA) containing a beta-lactamase reporter gene under the control of an Upstream Activator Sequence (UAS) was used to screen Tox21 10K compound library.\nTox21 Assay Protocol Summary:\nPR-UAS-bla HEK293T cells were dispensed at 3,000 cells/4 uL of assay medium containing 2% charcoal stripped FBS per well into black wall/clear-bottom 1536-well plates using a Multidrop Combi (ThermoFisher Scientific, Waltham, MA) dispenser. After the assay plates were incubated at a 37C and 5% CO2 for 6 hr, 23 nL of compounds dissolved in DMSO, positive controls or DMSO only was transferred to the assay plate by a Pintool station (Kalypsys, San Diego, CA), followed by addition of 1 uL (1nM as final concentration) of Promegestone (R5020) in assay medium using a BioRAPTR FRD (Flying Reagent Dispenser, Aurora Discovery, San Diego, CA). The plates were incubated at 37C and 5% CO2 for 16 hr. Then 1 uL of LiveBLAzer B/G FRET substrate was added using a FRD. After the plates were incubated at room temperature for 2 hours, fluorescence intensity was measured by an Envision plate reader (PerkinElmer, Shelton, CT)."}
{"compound": "CCCCCCCCCCCCCBr", "activity change, negative = inhibition": "0.307% (inactive)"}
{"compound": "C=CCN1C[C@H](C(=O)N(CCCN(C)C)C(=O)NCC)C[C@@H]2c3cccc4[nH]cc(c34)C[C@H]21", "activity change, negative = inhibition": "5.12% [at 42.5 µM] (inactive)"}
{"compound": "O=C(O)CCCCCC(=O)O", "activity change, negative = inhibition": "1.24% (inactive)"}
{"compound": "O=C1NC(c2ccccc2)(c2ccccc2)C(=O)N1COP(=O)(O)O", "activity change, negative = inhibition": "11.5% [at 42.5 µM] (inactive)"}
{"compound": "c1ccc(-c2nn[nH]n2)cc1", "activity change, negative = inhibition": "0.802% (inactive)"}
{"compound": "C=CCSSCCC", "activity change, negative = inhibition": "0.0183% (inactive)"}
{"compound": "COP(=O)(O)OP(=O)(O)OC", "activity change, negative = inhibition": "7.04% (inactive)"}
{"compound": "CCO[Si](CC)(OCC)OCC", "activity change, negative = inhibition": "0.219% (inactive)"}
{"compound": "CC1(C)CC(OC(=O)CCCCCCCCC(=O)OC2CC(C)(C)NC(C)(C)C2)CC(C)(C)N1", "activity change, negative = inhibition": "5.15% [at 18.9 µM] (inactive)"}
{"compound": "CC(C)[C@H]1CC[C@H](C)C[C@@H]1O", "activity change, negative = inhibition": "12.6% (inactive)"}
{"compound": "N#Cc1ccccc1O", "activity change, negative = inhibition": "1.57% (inactive)"}
{"compound": "CC(C)NCC(O)c1ccc2ccccc2c1", "note": "(stereo not given)", "activity change, negative = inhibition": "2.72% [at 42.5 µM] (inactive)"}
{"compound": "CCCCCCCCCCCCCCCCCCOCCO", "activity change, negative = inhibition": "-1.49% [at 18.9 µM] (inactive)"}
{"compound": "CO/N=C(/C(=O)N[C@@H]1C(=O)N2C(C(=O)[O-])=C(C[n+]3ccn4ncccc43)CS[C@H]12)c1nsc(N)n1", "activity change, negative = inhibition": "1.27% [at 42.5 µM] (inactive)"}
{"compound": "CCCCCCCCCCCCCCC(=O)NC(CO)CCCCCCCCCCCCCC", "note": "(stereo not given)", "activity change, negative = inhibition": "-0.133% (inactive)"}
{"compound": "CN(C)CCCO[C@@H]1[C@H]2OC(C)(C)O[C@H]2O[C@@H]1C(O)CO", "note": "(stereo not given in full)", "activity change, negative = inhibition": "7.24% [at 42.5 µM] (inactive)"}
{"compound": "CCn1cc(C(=O)O)c(=O)c2cnc(N3CCCC3)nc21", "activity change, negative = inhibition": "1.66% [at 8.39 µM] (inactive)"}
{"compound": "CCCCCCCCCOC(=O)c1ccccc1C(=O)OCCCCCCCCC", "activity change, negative = inhibition": "6.84% (inactive)"}
{"compound": "C/C=C(\\C)C(C)=O", "activity change, negative = inhibition": "8.45% (inactive)"}
{"compound": "CC(C)OC(=O)OCOP(=O)(CO[C@H](C)Cn1cnc2c(N)ncnc21)OCOC(=O)OC(C)C", "activity change, negative = inhibition": "-7.79% [at 42.5 µM] (inactive)"}
{"compound": "Nc1nnnn1-c1ccccc1", "activity change, negative = inhibition": "8.4% [at 42.5 µM] (inactive)"}
{"compound": "CC1CC(=O)CC(C)(C)C1", "note": "(stereo not given)", "activity change, negative = inhibition": "14.3% (inactive)"}
{"compound": "Cc1c(C(=O)c2c[nH]n(C)c2=O)ccc(S(C)(=O)=O)c1C1=NOCC1", "activity change, negative = inhibition": "13.7% [at 42.5 µM] (inactive)"}
{"compound": "CCOC(CN1CCN(CC(C)C(=O)c2ccccc2)CC1)c1ccccc1", "note": "(stereo not given)", "activity change, negative = inhibition": "8.35% [at 18.9 µM] (inactive)"}
{"compound": "CCN1CCCC1CN", "note": "(stereo not given)", "activity change, negative = inhibition": "8.92% [at 42.5 µM] (inactive)"}
{"compound": "COc1c2occc2c(OC)c2c(=O)cc(C)oc12", "activity change, negative = inhibition": "3.49% [at 42.5 µM] (inactive)"}
{"compound": "O=Cc1ccccc1Cl", "activity change, negative = inhibition": "11.6% (inactive)"}
{"compound": "COC(=O)c1cccc(Cl)c1", "activity change, negative = inhibition": "0.375% (inactive)"}
{"compound": "CCOc1ccccc1OCC1CNCCO1", "note": "(stereo not given)", "activity change, negative = inhibition": "5.74% [at 42.5 µM] (inactive)"}
{"compound": "CCCCC1CCC(O)CC1", "note": "(stereo not given)", "activity change, negative = inhibition": "0% (inactive)"}
{"compound": "COCCc1ccccn1", "activity change, negative = inhibition": "10.9% [at 42.5 µM] (inactive)"}
{"compound": "CC1OCCC1=O", "note": "(stereo not given)", "activity change, negative = inhibition": "3.61% (inactive)"}
{"compound": "NCc1ccc(S(N)(=O)=O)cc1", "activity change, negative = inhibition": "14.5% [at 42.5 µM] (inactive)"}
{"compound": "CCCCCc1cccc(=O)o1", "activity change, negative = inhibition": "-0.353% (inactive)"}
{"compound": "COC(=O)CCCCC(CCSS/C(CCO)=C(\\C)N(C=O)Cc1cnc(C)nc1N)SC(C)=O", "note": "(stereo not given)", "activity change, negative = inhibition": "0.783% [at 42.5 µM] (inactive)"}
{"compound": "CC(=O)OC(C)=O", "activity change, negative = inhibition": "4.12% (inactive)"}
{"compound": "CC(=O)O[C@@H]1CC2CCC1(C)C2(C)C", "note": "(stereo not given in full)", "activity change, negative = inhibition": "12.9% (inactive)"}
{"compound": "COC(=O)/C=C\\C(=O)O", "activity change, negative = inhibition": "0.776% (inactive)"}
{"compound": "CC(=O)CCc1ccc(OC(C)=O)cc1", "activity change, negative = inhibition": "7.55% (inactive)"}
{"compound": "CC(C)CCOC(=O)c1ccccc1", "activity change, negative = inhibition": "1.05% (inactive)"}
